Data taken from article PMC7862700, “An all-to-all approach to the identification of sequence-specific readers for epigenetic DNA modifications on cytosine”.

Legend:
Test in all cases: DAPPL (digital affinity profiling via proximity ligation, sequencing); 10 mM Tris-HCl pH 7.5, 50 mM NaCl, 1 mM DTT, 4% glycerol, room temperature, 30 min; GST-TFs on glutathione beads, 16-mer random dsDNA library, 0.1% formaldehyde crosslink after washing; high values mean tight binding
FLI1 = molecular target: T1, FLI1 (Homo sapiens, UniProt Q01543 1-452); settings: protein: recombinant; tags: N-terminal GST; dsDNA, one strand shown
T1 sequence: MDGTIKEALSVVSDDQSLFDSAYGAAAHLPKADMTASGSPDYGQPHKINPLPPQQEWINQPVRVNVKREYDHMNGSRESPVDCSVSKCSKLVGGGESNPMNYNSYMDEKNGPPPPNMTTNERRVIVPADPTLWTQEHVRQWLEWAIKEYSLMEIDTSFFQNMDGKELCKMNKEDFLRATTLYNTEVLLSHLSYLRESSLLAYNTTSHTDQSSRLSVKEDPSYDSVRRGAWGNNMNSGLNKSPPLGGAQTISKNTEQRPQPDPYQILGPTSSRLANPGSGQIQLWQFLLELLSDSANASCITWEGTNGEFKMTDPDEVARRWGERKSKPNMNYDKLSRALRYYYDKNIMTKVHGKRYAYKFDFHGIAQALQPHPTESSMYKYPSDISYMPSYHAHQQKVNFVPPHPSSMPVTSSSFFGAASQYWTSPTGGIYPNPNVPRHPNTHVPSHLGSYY
How it was run: (§1)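 After expression in yeast as GST fusions, human transcription factors were bound to glutathione beads, DNA-barcoded and mixed with a tag-only sample. The pools were incubated with 200 nmole of a 16-mer random double-stranded DNA library in Tris/NaCl/DTT/glycerol buffer (30 min, room temperature), washed and crosslinked with 0.1% formaldehyde. Proximity ligation with BsaI/T4 ligase ran for 1 h at 37 °C, before PCR amplification and sequencing on an Illumina NextSeq500. Binding signal is a hexamer's read frequency for a factor divided by its frequency for the tag-only sample.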

ELK1 = molecular target: T2, ELK1 (Homo sapiens, UniProt P19419 1-428); settings: protein: recombinant; tags: N-terminal GST; dsDNA, one strand shown
T2 sequence: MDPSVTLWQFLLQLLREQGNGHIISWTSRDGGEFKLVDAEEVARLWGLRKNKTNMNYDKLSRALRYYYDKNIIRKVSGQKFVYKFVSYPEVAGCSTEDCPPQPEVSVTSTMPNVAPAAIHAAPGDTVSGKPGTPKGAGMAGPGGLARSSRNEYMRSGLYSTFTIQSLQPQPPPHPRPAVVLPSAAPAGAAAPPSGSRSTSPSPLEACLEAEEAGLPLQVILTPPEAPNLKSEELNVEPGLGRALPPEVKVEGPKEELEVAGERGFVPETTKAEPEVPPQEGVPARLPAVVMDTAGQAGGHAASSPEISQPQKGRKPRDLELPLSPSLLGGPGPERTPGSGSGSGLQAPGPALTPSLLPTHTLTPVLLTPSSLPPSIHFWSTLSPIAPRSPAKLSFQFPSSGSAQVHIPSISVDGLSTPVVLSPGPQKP
How it was run: as §1

GABPA = molecular target: T3, GABPA (Homo sapiens, UniProt Q06546 1-454); settings: protein: recombinant; tags: N-terminal GST; dsDNA, one strand shown
T3 sequence: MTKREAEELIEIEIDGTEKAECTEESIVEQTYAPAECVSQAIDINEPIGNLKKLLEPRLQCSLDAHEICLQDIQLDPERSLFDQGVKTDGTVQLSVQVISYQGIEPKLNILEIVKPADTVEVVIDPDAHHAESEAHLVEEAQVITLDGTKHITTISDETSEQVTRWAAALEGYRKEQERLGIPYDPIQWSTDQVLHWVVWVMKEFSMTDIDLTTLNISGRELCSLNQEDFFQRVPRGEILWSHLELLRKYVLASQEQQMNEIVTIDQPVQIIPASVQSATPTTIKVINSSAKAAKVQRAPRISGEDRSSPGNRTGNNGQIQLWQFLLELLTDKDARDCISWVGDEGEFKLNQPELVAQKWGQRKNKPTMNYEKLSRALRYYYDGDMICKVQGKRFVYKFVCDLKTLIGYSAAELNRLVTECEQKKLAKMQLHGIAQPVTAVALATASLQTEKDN
How it was run: as §1

ERG = molecular target: T4, ERG (Homo sapiens, UniProt P11308 1-479); settings: protein: recombinant; tags: N-terminal GST; dsDNA, one strand shown
T4 sequence: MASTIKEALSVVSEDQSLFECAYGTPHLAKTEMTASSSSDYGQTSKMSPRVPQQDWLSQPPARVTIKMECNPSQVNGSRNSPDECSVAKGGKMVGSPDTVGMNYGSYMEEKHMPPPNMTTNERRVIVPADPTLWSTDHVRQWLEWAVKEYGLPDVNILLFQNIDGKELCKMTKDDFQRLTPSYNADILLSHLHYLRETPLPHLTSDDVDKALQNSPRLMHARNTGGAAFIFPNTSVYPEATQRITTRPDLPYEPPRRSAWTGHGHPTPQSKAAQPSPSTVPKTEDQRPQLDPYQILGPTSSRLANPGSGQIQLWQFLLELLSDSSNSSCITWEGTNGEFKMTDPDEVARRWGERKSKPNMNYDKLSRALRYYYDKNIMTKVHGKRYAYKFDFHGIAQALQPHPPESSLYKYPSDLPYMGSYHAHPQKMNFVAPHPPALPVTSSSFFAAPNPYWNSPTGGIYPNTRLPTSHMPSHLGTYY
How it was run: as §1

ELF1 = ELF1 (Homo sapiens, UniProt P32519 1-619); settings: protein: recombinant; tags: N-terminal GST; dsDNA, one strand shown
How it was run: as §1

EHF = molecular target: T5, EHF (Homo sapiens, UniProt Q9NZC4 1-300); settings: protein: recombinant; tags: N-terminal GST; dsDNA, one strand shown
T5 sequence: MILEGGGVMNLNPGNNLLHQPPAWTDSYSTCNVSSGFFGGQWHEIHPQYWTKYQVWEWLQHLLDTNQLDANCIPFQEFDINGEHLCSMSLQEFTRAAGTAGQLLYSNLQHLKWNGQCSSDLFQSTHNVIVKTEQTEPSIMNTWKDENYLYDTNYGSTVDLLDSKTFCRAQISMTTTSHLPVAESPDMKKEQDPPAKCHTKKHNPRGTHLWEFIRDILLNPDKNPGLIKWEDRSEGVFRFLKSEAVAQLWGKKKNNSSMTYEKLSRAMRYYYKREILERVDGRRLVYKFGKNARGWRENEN
How it was run: as §1

SPI1 = SPI1 (Homo sapiens, UniProt P17947 1-270); settings: protein: recombinant; tags: N-terminal GST; dsDNA, one strand shown
How it was run: as §1

SPIB = SPIB (Homo sapiens, UniProt Q01892 1-262); settings: protein: recombinant; tags: N-terminal GST; dsDNA, one strand shown
How it was run: as §1

ELK3 = molecular target: T6, ELK3 (Homo sapiens, UniProt P41970 1-407); settings: protein: recombinant; tags: N-terminal GST; dsDNA, one strand shown
T6 sequence: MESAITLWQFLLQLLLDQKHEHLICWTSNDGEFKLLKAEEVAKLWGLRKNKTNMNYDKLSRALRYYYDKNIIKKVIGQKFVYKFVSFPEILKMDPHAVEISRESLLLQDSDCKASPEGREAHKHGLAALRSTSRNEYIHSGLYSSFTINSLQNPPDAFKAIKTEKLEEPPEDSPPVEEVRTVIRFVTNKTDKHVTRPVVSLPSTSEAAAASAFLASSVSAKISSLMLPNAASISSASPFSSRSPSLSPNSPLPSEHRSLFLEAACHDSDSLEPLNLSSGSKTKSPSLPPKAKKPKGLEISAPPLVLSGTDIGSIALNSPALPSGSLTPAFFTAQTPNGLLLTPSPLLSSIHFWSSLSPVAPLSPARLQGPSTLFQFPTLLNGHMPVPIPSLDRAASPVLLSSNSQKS
How it was run: as §1

FEV = molecular target: T7, FEV (Homo sapiens, UniProt Q99581 1-238); settings: protein: recombinant; tags: N-terminal GST; dsDNA, one strand shown
T7 sequence: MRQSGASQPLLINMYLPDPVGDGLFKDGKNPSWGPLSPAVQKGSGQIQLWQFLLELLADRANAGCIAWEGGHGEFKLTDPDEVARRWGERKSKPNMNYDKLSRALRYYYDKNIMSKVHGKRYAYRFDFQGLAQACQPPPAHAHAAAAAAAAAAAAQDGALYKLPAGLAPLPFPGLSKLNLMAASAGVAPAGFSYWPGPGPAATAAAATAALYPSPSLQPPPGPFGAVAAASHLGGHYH
How it was run: as §1

ETV5 = ETV5 (Homo sapiens, UniProt P41161 1-510); settings: protein: recombinant; tags: N-terminal GST; dsDNA, one strand shown
How it was run: as §1

HSF1 = HSF1 (Homo sapiens, UniProt Q00613 1-529); settings: protein: recombinant; tags: N-terminal GST; chain copies: 3; dsDNA, one strand shown
How it was run: as §1

SPIC = molecular target: T8, SPIC (Homo sapiens, UniProt Q8N5J4 1-248); settings: protein: recombinant; tags: N-terminal GST; dsDNA, one strand shown
T8 sequence: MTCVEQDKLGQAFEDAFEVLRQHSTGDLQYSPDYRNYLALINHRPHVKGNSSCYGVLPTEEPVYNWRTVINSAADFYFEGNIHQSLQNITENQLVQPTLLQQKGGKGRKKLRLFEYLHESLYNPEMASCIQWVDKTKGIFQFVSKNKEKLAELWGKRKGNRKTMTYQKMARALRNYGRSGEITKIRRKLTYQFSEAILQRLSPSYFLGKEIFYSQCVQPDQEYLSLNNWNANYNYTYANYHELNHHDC
How it was run: as §1

ELF4 = ELF4 (Homo sapiens, UniProt Q99607 1-663); settings: protein: recombinant; tags: N-terminal GST; dsDNA, one strand shown
How it was run: as §1

ELK4 = molecular target: T9, ELK4 (Homo sapiens, UniProt P28324-2 1-405); settings: protein: recombinant; tags: N-terminal GST; dsDNA, one strand shown
T9 sequence: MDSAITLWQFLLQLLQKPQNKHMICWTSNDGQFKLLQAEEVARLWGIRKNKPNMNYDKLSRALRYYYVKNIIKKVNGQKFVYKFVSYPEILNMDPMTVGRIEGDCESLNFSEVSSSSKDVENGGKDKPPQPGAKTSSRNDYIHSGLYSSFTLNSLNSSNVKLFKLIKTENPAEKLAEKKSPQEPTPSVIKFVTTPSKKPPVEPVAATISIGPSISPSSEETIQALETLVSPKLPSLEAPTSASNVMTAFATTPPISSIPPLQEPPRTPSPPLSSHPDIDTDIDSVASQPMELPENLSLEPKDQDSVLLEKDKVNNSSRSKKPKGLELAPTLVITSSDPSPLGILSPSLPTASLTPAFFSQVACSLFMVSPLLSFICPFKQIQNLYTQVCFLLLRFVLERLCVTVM
How it was run: as §1

ETV2 = molecular target: T10, ETV2 (Homo sapiens, UniProt O00321 1-342); settings: protein: recombinant; tags: N-terminal GST; dsDNA, one strand shown
T10 sequence: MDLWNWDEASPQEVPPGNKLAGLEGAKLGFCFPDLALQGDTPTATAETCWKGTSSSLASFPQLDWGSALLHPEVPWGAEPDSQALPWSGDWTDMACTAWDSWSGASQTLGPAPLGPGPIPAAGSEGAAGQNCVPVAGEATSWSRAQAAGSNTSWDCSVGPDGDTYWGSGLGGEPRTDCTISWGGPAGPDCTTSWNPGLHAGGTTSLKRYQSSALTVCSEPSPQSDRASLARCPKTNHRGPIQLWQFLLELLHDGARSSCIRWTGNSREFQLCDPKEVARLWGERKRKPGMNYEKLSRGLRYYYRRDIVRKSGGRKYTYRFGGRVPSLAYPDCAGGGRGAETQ
How it was run: as §1

ELF3 = molecular target: T11, ELF3 (Homo sapiens, UniProt P78545 1-371); settings: protein: recombinant; tags: N-terminal GST; dsDNA, one strand shown
T11 sequence: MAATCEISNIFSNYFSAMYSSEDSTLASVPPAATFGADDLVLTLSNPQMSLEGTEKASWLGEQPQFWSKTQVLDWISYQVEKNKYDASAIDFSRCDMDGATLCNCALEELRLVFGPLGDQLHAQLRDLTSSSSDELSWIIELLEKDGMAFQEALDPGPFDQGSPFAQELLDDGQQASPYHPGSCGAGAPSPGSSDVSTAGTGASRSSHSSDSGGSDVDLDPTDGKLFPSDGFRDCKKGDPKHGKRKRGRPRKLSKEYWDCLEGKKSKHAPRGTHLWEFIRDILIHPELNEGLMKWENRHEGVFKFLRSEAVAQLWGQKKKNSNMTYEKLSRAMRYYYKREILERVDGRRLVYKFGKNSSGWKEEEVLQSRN
How it was run: as §1

CRX = CRX (Homo sapiens, UniProt O43186 1-299); settings: protein: recombinant; tags: N-terminal GST; dsDNA, one strand shown
How it was run: as §1

ETV1 = ETV1 (Homo sapiens, UniProt P50549 1-477); settings: protein: recombinant; tags: N-terminal GST; dsDNA, one strand shown
How it was run: as §1

CRX, sequence (O43186 whole entry): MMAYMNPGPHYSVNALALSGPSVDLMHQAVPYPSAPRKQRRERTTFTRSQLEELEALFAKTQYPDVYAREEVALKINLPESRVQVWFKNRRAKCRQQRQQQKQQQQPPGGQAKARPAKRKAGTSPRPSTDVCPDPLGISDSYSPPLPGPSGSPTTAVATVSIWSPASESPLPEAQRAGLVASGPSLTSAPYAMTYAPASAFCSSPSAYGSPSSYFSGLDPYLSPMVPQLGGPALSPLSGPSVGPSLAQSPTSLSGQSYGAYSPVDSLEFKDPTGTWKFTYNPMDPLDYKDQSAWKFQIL
SPIB, sequence (Q01892 whole entry): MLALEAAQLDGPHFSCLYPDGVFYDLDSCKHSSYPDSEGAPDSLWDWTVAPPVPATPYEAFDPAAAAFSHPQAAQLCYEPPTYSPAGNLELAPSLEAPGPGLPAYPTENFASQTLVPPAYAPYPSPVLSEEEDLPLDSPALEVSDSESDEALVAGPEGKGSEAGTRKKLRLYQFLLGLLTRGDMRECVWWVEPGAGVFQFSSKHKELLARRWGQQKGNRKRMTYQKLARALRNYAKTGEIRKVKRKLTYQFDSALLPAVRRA
ELF1, sequence (P32519 whole entry): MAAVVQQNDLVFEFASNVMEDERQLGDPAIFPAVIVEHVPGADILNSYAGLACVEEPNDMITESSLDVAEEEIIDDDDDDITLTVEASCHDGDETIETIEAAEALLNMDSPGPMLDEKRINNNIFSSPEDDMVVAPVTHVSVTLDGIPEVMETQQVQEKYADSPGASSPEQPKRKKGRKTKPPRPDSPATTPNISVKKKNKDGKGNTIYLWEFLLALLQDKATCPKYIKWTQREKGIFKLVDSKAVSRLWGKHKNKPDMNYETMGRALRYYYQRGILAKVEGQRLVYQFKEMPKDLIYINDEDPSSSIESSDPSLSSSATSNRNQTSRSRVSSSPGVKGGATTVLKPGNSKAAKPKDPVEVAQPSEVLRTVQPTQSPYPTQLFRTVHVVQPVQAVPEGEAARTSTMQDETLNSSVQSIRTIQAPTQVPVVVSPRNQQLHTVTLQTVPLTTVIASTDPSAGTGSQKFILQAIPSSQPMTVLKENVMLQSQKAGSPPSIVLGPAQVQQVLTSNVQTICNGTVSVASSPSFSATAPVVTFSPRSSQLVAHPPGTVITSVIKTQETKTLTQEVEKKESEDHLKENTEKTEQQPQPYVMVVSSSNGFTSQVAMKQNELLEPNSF
HSF1, sequence (Q00613 whole entry): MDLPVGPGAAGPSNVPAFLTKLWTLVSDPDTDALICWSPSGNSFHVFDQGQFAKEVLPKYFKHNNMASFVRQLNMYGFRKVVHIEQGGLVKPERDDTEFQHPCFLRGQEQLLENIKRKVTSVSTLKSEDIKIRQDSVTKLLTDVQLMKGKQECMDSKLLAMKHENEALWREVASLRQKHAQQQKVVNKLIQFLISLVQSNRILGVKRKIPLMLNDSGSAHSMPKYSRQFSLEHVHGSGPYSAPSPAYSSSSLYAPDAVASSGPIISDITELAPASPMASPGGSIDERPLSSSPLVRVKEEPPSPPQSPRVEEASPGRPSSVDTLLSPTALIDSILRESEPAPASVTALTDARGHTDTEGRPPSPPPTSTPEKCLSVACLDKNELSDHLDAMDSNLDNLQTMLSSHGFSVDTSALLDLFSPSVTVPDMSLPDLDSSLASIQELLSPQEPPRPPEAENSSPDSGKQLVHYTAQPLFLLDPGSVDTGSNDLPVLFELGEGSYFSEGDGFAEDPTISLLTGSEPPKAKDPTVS
ELF4, sequence (Q99607 whole entry): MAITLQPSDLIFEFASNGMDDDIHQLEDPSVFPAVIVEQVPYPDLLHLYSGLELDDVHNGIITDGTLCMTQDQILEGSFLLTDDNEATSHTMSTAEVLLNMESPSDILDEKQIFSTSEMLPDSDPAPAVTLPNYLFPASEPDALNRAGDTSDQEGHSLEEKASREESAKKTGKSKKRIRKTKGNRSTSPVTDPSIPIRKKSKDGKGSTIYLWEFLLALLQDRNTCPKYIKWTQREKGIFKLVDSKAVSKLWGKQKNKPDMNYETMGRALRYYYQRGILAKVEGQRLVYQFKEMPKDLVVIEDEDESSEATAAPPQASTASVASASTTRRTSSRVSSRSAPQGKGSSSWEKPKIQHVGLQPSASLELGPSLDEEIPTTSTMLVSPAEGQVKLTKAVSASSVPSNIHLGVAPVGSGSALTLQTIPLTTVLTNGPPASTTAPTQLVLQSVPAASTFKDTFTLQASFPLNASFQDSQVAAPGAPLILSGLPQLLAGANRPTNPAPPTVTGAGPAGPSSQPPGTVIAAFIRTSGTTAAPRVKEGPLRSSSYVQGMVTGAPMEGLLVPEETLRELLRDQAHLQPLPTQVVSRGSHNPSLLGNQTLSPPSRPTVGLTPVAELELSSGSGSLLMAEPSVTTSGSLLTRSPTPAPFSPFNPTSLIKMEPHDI
ETV1, sequence (P50549 whole entry): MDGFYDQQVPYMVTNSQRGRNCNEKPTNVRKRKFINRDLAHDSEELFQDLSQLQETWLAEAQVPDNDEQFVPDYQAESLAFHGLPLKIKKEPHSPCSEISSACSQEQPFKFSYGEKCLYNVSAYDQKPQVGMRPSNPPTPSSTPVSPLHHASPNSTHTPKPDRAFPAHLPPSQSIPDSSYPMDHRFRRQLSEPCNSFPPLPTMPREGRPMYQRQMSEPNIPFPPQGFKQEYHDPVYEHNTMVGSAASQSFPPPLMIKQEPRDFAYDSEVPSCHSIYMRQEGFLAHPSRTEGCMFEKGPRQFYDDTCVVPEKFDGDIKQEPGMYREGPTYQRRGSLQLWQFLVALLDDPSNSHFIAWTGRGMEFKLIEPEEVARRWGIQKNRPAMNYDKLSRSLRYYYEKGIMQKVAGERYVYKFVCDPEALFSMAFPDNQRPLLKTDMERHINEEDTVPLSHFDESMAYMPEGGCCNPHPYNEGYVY
ETV5, sequence (P41161 whole entry): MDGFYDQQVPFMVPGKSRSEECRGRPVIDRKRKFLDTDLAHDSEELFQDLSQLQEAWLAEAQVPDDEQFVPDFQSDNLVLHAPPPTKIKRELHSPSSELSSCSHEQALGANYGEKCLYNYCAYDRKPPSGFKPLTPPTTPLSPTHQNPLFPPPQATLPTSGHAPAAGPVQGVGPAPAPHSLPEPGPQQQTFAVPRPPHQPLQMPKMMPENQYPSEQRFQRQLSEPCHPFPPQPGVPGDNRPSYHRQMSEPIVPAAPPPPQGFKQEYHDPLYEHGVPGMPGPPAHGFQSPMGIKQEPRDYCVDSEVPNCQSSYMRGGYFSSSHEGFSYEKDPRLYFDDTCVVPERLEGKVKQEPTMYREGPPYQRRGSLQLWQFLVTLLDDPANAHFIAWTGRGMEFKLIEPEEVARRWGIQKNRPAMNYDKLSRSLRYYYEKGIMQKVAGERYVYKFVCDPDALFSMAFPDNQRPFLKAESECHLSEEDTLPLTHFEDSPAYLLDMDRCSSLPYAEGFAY

TTCTAC
binding signal (FLI1): 1.39 fold enrichment (6-mer frequency, TF over GST control) | binding signal (ELK1): 1.43 fold enrichment (6-mer frequency, TF over GST control) | binding signal (GABPA): 1.59 fold enrichment (6-mer frequency, TF over GST control) | binding signal (ERG): 1.53 fold enrichment (6-mer frequency, TF over GST control) | binding signal (ELF1): 1.55 fold enrichment (6-mer frequency, TF over GST control) | binding signal (EHF): 1.49 fold enrichment (6-mer frequency, TF over GST control) | binding signal (SPI1): 1.46 fold enrichment (6-mer frequency, TF over GST control) | binding signal (SPIB): 1.6 fold enrichment (6-mer frequency, TF over GST control) | binding signal (ELK3): 1.44 fold enrichment (6-mer frequency, TF over GST control) | binding signal (FEV): 1.5 fold enrichment (6-mer frequency, TF over GST control) | binding signal (ETV5): 1.55 fold enrichment (6-mer frequency, TF over GST control) | binding signal (HSF1): 2.46 fold enrichment (6-mer frequency, TF over GST control) | binding signal (SPIC): 1.7 fold enrichment (6-mer frequency, TF over GST control) | binding signal (ELF4): 1.48 fold enrichment (6-mer frequency, TF over GST control) | binding signal (ELK4): 1.59 fold enrichment (6-mer frequency, TF over GST control) | binding signal (ETV2): 1.53 fold enrichment (6-mer frequency, TF over GST control) | binding signal (ELF3): 1.64 fold enrichment (6-mer frequency, TF over GST control) | binding signal (CRX): 1.69 fold enrichment (6-mer frequency, TF over GST control) | binding signal (ETV1): 1.56 fold enrichment (6-mer frequency, TF over GST control)
